Compound activity (PubChem)
The list is not random: actives were taken first. Their share in the collection is about 8%.
FMDV inh = blocks foot and mouth disease virus; 1.2% of 410,000 active; FMDV antiviral cell-based qHTS; Potency, µM (doses to about 57.9 µM), hits mostly inhibitors; calls by dose curve; tested in HEK293T cells; note: read-out not given here; nearly all actives have a fitted effect of over 45% in size
Lassa entry inh = Lassa virus entry inhibition; Lassa virus pseudotype entry inhibition, cell reporter; Potency, µM (highest dose often 37.9 µM), hits mostly inhibitors; 1.2% of 300,000 active; AID 540256; calls by dose curve; tested in HEK293 cells; note: nearly all actives have a fitted effect of over 50% in size
MARV entry inh = Marburg virus entry inhibition; Marburg virus pseudotyped entry inhibition, cell reporter; Potency, µM (series often up to 37.8 µM), most hits filed as inhibitors; 1.8% of 300,000 active; calls by dose curve; tested in HEK293 cells
SARS PLP yeast = inhibitors of SARS-CoV papain-like protease in yeast | Potency, µM (highest dose often 32.9 µM), hits mostly activators | 0.19% of 330,000 active | AID 485353 | S. cerevisiae expressing SARS-CoV PLpro, growth rescue; calls by dose curve; note: nearly all actives have a fitted effect of over 55% in size
HCMV antiviral = human cytomegalovirus inhibition. activity change, negative = inhibition, % at 57.5 µM. AID 1259415. 4.5% of 410,000 active. HFF cells, HCMV-luciferase reporter, 72 h; active compounds read low; in the data active = activity change below about -60%; inconclusive = no clear call, values can overlap the other calls; inactive = above about -39%
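Luciferase read-out from HCMV-luciferase-infected HFFs (MOI 1 PFU/cell) 72 h post infection at 37C; compounds added after 16 h cell attachment; activity normalized between buffer-only basal and Salinomycin (10uM) inhibitor controls.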
HCV inhibitor = inhibitors of hepatitis C virus infection; Huh7.5.1 HCVcc-Cre infection, luciferase reporter, 44 h; Potency, µM (series often up to 41.8 µM), actives largely listed as inhibitors; AID 651820; 3.4% of 340,000 active; active = well fitted inhibition curve with a large enough effect; inconclusive = small, poorly fitted or top-dose-only effect, or another doubt; inactive = no such curve, though single readings can be large or run the other way
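Compounds are dispensed onto cells plated 4 h earlier at 1,000 per well, with HCVcc-Cre virus (about 0.5 moi) added next. Following 44 h of culture, luminescent signal is measured for 15 sec after 15 min with substrate at room temperature.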
Large screens that a line does not name were inactive; ! = not confirmed by another sample.

CCc1cccc2c(C(=O)C(NC(C)CC)c3ccccc3)c[nH]c12 (stereo not drawn)	Lassa entry inh 16.4µM, MARV entry inh 11.6µM, HCV inhibitor 11.2µM
CCn1c(-c2cccc(OC)c2)nc2cc(NC(C)=O)cc(C(=O)N3CCCC(C(C)=O)C3)c21 (stereo not drawn)	none (no result: Lassa entry inh, MARV entry inh, SARS PLP yeast, HCMV antiviral, HCV inhibitor)
O=C(Nc1cc(Sc2ccccn2)cc([N+](=O)[O-])c1)c1cccc(F)c1	FMDV inh 32µM, Lassa entry inh inconclusive, MARV entry inh inconclusive, HCMV antiviral -67, HCV inhibitor inconclusive
C[C@@H]1CN(Cc2ccc3c(c2)CN(Cc2cccc4c2OCO4)CCO3)C[C@H](C)O1	none (no result: Lassa entry inh, MARV entry inh, SARS PLP yeast, HCMV antiviral, HCV inhibitor)
CCOC(=O)c1sc2nc(C)nc(SC(C)C(=O)N(C)c3ccccc3)c2c1C (stereo not drawn)	Lassa entry inh inconclusive, MARV entry inh inconclusive, HCMV antiviral -64, HCV inhibitor inconclusive
CCCCN(c1ccccc1)c1ncnc2c1cnn2-c1ccc(Cl)cc1	HCMV antiviral inconclusive (no result: MARV entry inh, SARS PLP yeast, HCV inhibitor)
Cc1cc(O)c2c(C)c(CC(=O)N3CCN(C(=O)C4COc5ccccc5O4)CC3)c(=O)oc2c1 (stereo not drawn)	HCV inhibitor inconclusive (no result: Lassa entry inh, MARV entry inh)
Cc1ccc(NC(=O)c2cc3c(s2)CCC3)cc1S(=O)(=O)N1CCOCC1	FMDV inh inconclusive, HCMV antiviral -65, HCV inhibitor 7.9µM
Cc1cc(=O)oc2ccc(OCC(=O)N(Cc3ccc(F)cc3)Cc3ccco3)cc12	FMDV inh 20µM, MARV entry inh inconclusive, HCV inhibitor 3.2µM
COc1ccc(-n2ncc3c(NCC(C)C)ncnc32)cc1	Lassa entry inh inconclusive, MARV entry inh inconclusive, HCV inhibitor 14.1µM
O=C(c1ccc2c(c1)OCCO2)C1CCN(C(=O)c2ccc(F)c(F)c2)CC1	HCMV antiviral -68, HCV inhibitor inconclusive
Cc1ccc(Cn2ccsc2=NC(=O)CCl)cc1	FMDV inh inconclusive, HCMV antiviral -99, HCV inhibitor 0.56µM (no result: Lassa entry inh, MARV entry inh)
COc1cc(/C=C2\CCC(C3CCCC3)C2=O)cc(OC)c1OC (stereo not drawn)	MARV entry inh inconclusive, HCMV antiviral inconclusive
COc1ccc(N2C(=O)[C@@H]3C[C@H]2CN3Cc2cccn2-c2ccc(Cl)cn2)c(C)c1	none (no result: Lassa entry inh, MARV entry inh, SARS PLP yeast, HCMV antiviral, HCV inhibitor)
CCOc1cccc(CC(=O)N2CCc3c([nH]c4ccccc34)C2c2ccccc2)c1OCC (stereo not drawn)	Lassa entry inh inconclusive (no result: MARV entry inh, SARS PLP yeast, HCV inhibitor)
C=C(CO[C@@H]1C=C[C@@H](c2ccccc2)O[C@@H]1COC)c1ccccc1	none (no result: FMDV inh, Lassa entry inh, SARS PLP yeast, HCMV antiviral, HCV inhibitor)
Cc1cc(C(=O)COC(=O)c2ccncc2)c(C)n1Cc1ccco1	Lassa entry inh inconclusive
Cn1c(=O)c2c(nc(Sc3nc4ccccc4n3CC(=O)N3CCCCC3)n2C)n(C)c1=O	HCMV antiviral -63
CC(C)CC(=O)N1c2nc(C(C)C)nn2C2(CCCCC2)[C@@H]2CCCC[C@@H]21	none (no result: SARS PLP yeast, HCV inhibitor)
Fc1ccc(CNCCc2c[nH]c3ccccc23)cc1	MARV entry inh 10µM
COc1ccc(CN2CCN(S(=O)(=O)c3ccc(NC(C)=O)cc3)CC2)c(OC)c1OC	HCMV antiviral -98! (no result: MARV entry inh)
CCOc1ccccc1N(C)C(=O)Cn1ncc2c([nH]c3ccccc32)c1=O	MARV entry inh 6.31µM, HCV inhibitor inconclusive
O=C(/C=C/c1cccc(Br)c1)NC1CCN(Cc2ccccc2)CC1	FMDV inh inconclusive, MARV entry inh inconclusive, HCMV antiviral inconclusive, HCV inhibitor inconclusive
CCN(CC)S(=O)(=O)c1ccc(NC2c3ccccc3C(=O)N2c2ccc(C)cn2)cc1 (stereo not drawn)	HCV inhibitor 14.1µM (no result: Lassa entry inh, MARV entry inh)
CCCC(=O)Nc1ccc(Sc2ccc([N+](=O)[O-])cc2)cc1	FMDV inh inconclusive, Lassa entry inh 10µM, MARV entry inh 20µM, HCMV antiviral -75.1, HCV inhibitor inconclusive
CCC(=NCc1ccco1)c1c(O)n(-c2ccc(OC)cc2)c(=O)[nH]c1=O	Lassa entry inh 1.64µM
CCOC(=O)c1scc(-c2ccc(C)cc2)c1S(=O)(=O)Nc1ccc(OC)c(Cl)c1	none (no result: MARV entry inh, SARS PLP yeast, HCV inhibitor)
CCOC(=O)c1ccc(NC(=O)CC2C(=O)N(c3ccc(F)cc3)C(=O)N2Cc2ccc3c(c2)OCO3)cc1 (stereo not drawn)	MARV entry inh inconclusive (no result: SARS PLP yeast, HCV inhibitor)
COc1ccc(-n2c(O)c(/C(C)=N/Nc3ccccc3)c(=O)[nH]c2=O)cc1	Lassa entry inh inconclusive, MARV entry inh inconclusive
CCN(CC)C(=O)CSc1nnc2nnc3cc(C)ccc3n12	HCMV antiviral -67
O=[N+]([O-])c1c(NCCCO)cc(Sc2ccc(Cl)cc2)c2nonc12	FMDV inh 25µM, Lassa entry inh inconclusive, MARV entry inh 11µM, HCV inhibitor inconclusive
COC(=O)c1cn(NC(=O)C2CCC(C)CC2)c(=O)c2ccccc12 (stereo not drawn)	none
O=C(NC1CCCC1)C1C(c2ccccc2)=Nc2ccccc2N1C(=O)c1ccc(C(F)(F)F)cc1 (stereo not drawn)	HCMV antiviral -83 (no result: Lassa entry inh, MARV entry inh, SARS PLP yeast, HCV inhibitor)
COc1ccc(NC(=O)Nc2ccc(C)cc2OC(F)F)cc1OC	HCV inhibitor 6.3µM
CCOC(=O)c1c(C)n(C)c2cc(Br)c(C(=O)OC)cc12	MARV entry inh inconclusive, HCV inhibitor 10µM
O=C(/C=C/c1ccccc1)c1c(O)n(CCc2ccccc2)c(=O)[nH]c1=O	FMDV inh 12.6µM, MARV entry inh inconclusive
COC(=O)[C@@]1(Cc2ccc(F)cc2)[C@H]2c3cc(C(=O)N(C)C)n(Cc4ccc(OC)c(OC)c4)c3C[C@H]2CN1C(=O)c1ccccc1	Lassa entry inh inconclusive, MARV entry inh inconclusive
CCOc1ccc(N(CC(=O)N2CCCCCC2)S(=O)(=O)c2ccc(C)cc2)cc1	Lassa entry inh 3.55µM, HCMV antiviral inconclusive
Cn1ncc(Br)c1NC(=O)CSc1ccc(Cl)cc1	FMDV inh inconclusive, HCV inhibitor 25.1µM (no result: Lassa entry inh, MARV entry inh)
CN1CCC(=C2c3ccccc3CC(=O)c3sccc32)CC1	FMDV inh inconclusive, Lassa entry inh inconclusive, MARV entry inh inconclusive, HCMV antiviral -65!, HCV inhibitor inconclusive
COCCn1c(=O)c(C)nc2cnc(N3CCNCC3)nc21	none (no result: Lassa entry inh, MARV entry inh, SARS PLP yeast, HCMV antiviral, HCV inhibitor)
CC(C)Cn1c(N)c(C(=O)COC(=O)c2cc(C(F)(F)F)nc3ccccc23)c(=O)n(C)c1=O	FMDV inh 28µM, HCV inhibitor inconclusive
COCCCNC(=O)c1c(NC(=O)Cc2coc3cc(C)cc(C)c23)sc2c1CCCC2	none (no result: SARS PLP yeast, HCV inhibitor)
CCOC(=O)c1sc2nc(C)nc(NCc3ccc(Cl)cc3)c2c1C	FMDV inh inconclusive, Lassa entry inh inconclusive, HCMV antiviral -68, HCV inhibitor inconclusive
Cc1ccc(N(CC(=O)N2CCCCC2)S(=O)(=O)c2ccc(C)cc2)cc1	Lassa entry inh inconclusive
CCN(CC)S(=O)(=O)c1ccc(-c2nnc(SCC(=O)c3ccc(OC)cc3)o2)cc1	FMDV inh inconclusive
Brc1ccccc1-c1nnc(SCc2nc3ccccc3s2)o1	Lassa entry inh inconclusive, MARV entry inh inconclusive, HCV inhibitor inconclusive
Cc1ccc(Cn2ccsc2=NC(=O)COC(=O)c2ccc(NC(=O)CC#N)cc2)cc1	FMDV inh 25µM, Lassa entry inh inconclusive, MARV entry inh inconclusive, HCV inhibitor inconclusive
C=CC[n+]1c(/C=C/c2ccc(OC(C)=O)c(OC)c2)ccc2ccccc21	HCMV antiviral -100, HCV inhibitor inconclusive (no result: Lassa entry inh, MARV entry inh)
COc1ccc(OC)c(N2C(=O)CC(Cc3ccc(Cl)cc3)C2=O)c1 (stereo not drawn)	FMDV inh inconclusive
COc1cccc(CNC(=O)c2cc(S(=O)(=O)N3CCCCC3)cn2C)c1	none (no result: MARV entry inh, SARS PLP yeast, HCV inhibitor)
